Compounds with a hit are over-represented: about 4.7% of the library has one in this group of screens.
HTT prom inh: Primary qHTS for Identification of Small Molecule Inhibitors of Huntingtin Promoter Activity; Potency, µM (highest dose often 57.5 µM), most hits filed as inhibitors; HEK293 HTT promoter firefly luciferase reporter, 24 h; AID 1508623, 2021; 48,000 tested, 0.93% active; note: nearly all actives have a fitted effect of over 50% in size
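Luminescence was read after Dual-Glo reagent and a 10 min room-temperature incubation. Values were normalized to vehicle (0% activity) and zero RLU (-100% activity). Reporter HEK293 cells had been exposed to compounds (up to 57.5 uM final) for 24 h.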
DRV1 agonist: qHTS for Agonists of Human Resolvin D1 Receptor DRV1; activation, % at 76.9 µM; 48,000 tested, 2.5% active; Probable G-protein coupled receptor 32 (Homo sapiens), O75388; CHO-K1 GPR32 beta-arrestin PathHunter luminescence, 90 min; zero percent set by DMSO-only wells; AID 1346428, 2018;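 active = activation of at least 60% and not above a set upper limit, about 1 call in 100 departs from these limits; inconclusive = activation of 40% to 60%, or above that upper limit; inactive = activation under 40%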
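PathHunter enzyme-fragment complementation, CHO-K1 GPR32 stable line; 2,500 cells/well, overnight attach; cpd 90 min 37 °C 5% CO2; detection reagent 1 h RT; chemiluminescence. DMSO = EC0.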
FH mod: Identification of activators of human fumarate hydratase by quantitative high-throughput screening | FH coupled MDH/diaphorase resazurin fluorescence, 15 min | Potency, µM (doses to about 79.9 µM), usual class: inhibitors | 54,000 tested, 0.22% active; note: the screen sought activators but most active calls are inhibition curves; nearly all actives have a fitted effect of over 45% in size
NTMT1 inhibitor: Primary qHTS for Inhibitors of N-terminal methyltransferase 1 (NTMT1): MTaseGlo Assay. AID 1645870, 2021. 59,000 tested, 2.5% active. Potency, µM (highest dose often 114 µM), most hits filed as inhibitors. N-terminal Xaa-Pro-Lys N-methyltransferase 1 (Homo sapiens), Q9BV86. NTMT1 MTase-Glo SAH luminescence, purified enzyme; note: nearly all actives have a fitted effect of over 65% in size
HTT-AS act: Primary qHTS for Identification of Small Molecule Activators of Huntingtin-Antisense Promoter Activity; HEK293 HTT-AS promoter firefly luciferase reporter, 24 h; response scale: percent change from vehicle, -100% = no light; AID 1508624, 2021; Potency, µM (titrated, usually from 57.5 µM), hits mostly activators; 48,000 tested, 0.24% active; note: nearly all actives have a fitted effect of over 55% in size
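Quantitative HTS used concentration series of up to 57.5 uM final on HEK293 luciferase reporter cells, 24 h at 37 degrees C. Readout was Dual-Glo firefly luminescence.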
GALC G270D act: A Novel Cell-Based Assay to Identify Small Molecules for B -Galactocerebrosidase | P54803 | 145M-Twi-hGALC-G270D cells (Twitcher mouse brain line with human GALC G270D), HMU-beta-Gal fluorescence, 48 h | Potency, µM (highest dose often 57.5 µM), usual class: activators | 45,000 tested, 0.1% active | AID 1159614, 2016; note: nearly all actives have a fitted effect of over 65% in size
Target sequence (P54803 whole entry G286D): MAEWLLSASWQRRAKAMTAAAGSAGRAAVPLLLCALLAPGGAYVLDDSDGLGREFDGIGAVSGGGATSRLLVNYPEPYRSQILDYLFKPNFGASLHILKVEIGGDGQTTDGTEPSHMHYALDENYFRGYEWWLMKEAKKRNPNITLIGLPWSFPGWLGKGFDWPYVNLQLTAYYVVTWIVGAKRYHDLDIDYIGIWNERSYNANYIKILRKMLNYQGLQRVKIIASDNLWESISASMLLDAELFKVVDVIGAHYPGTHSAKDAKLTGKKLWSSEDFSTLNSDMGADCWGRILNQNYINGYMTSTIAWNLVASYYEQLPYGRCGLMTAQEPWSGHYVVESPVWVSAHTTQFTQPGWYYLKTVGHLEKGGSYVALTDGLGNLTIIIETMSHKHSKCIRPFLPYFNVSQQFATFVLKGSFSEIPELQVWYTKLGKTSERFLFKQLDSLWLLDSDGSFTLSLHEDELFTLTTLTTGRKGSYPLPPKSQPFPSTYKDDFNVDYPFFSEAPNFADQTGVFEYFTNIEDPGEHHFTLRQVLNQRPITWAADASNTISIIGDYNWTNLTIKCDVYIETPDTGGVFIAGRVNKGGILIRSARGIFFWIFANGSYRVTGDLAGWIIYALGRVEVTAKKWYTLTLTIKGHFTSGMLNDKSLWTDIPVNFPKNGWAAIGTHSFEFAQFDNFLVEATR
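Mutant human GALC (G270D), stably expressed in a Twitcher mouse brain cell line lacking endogenous GALC, is measured in live-treated cells via 6-hexadecanoylamino-4-methylumbelliferyl-β-galactoside hydrolysis (0.1 mM final, pH 5.2) with fluorescent detection.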
Of the large screens only hits and unclear results are named; the others gave an inactive call; ! = not confirmed by another sample. Unless noted, calls come from the whole dose curve; as a rule, active = well fitted curve in the direction sought with a large enough effect; inconclusive = small, poorly fitted or top-dose-only effect, or another doubt; inactive = no such curve, though single readings can be large; an effect the other way counts as inactive or inconclusive.

COc1cc(OC)c(NC(=O)Nc2cccc(OCc3cc(=O)n4ccccc4n3)c2)cc1Cl	NTMT1 inhibitor 79µM
COc1ccc2nc(NC(=O)c3nc(S(=O)(=O)Cc4ccccc4)ncc3Cl)sc2c1	none
CN1CCN(CCCNC(=O)c2cnn(-c3ccccc3)c2C2CCN(C(=O)OC(C)(C)C)CC2)CC1	none
O=C(c1ccc(Cl)cc1)N1CCN(c2ccnc3cc(Cl)ccc23)CC1	none (no result: HTT prom inh, DRV1 agonist, HTT-AS act, GALC G270D act)
Clc1cccc(-c2nc3ccccn3c2Nc2ccc3c(c2)OCCO3)c1	NTMT1 inhibitor 4µM
Cc1ccccc1Nc1c(-c2ccc(Cl)s2)nc2cccc(C)n12	DRV1 agonist 61, HTT-AS act inconclusive
OCc1ccc(O[C@@H]2O[C@H](CO)[C@@H](O)[C@H](O)[C@H]2O)cc1	none (no result: HTT prom inh, DRV1 agonist, HTT-AS act, GALC G270D act)
CCOC(=O)c1c(C)oc2ccc(N(C(=O)Oc3ccccc3)S(=O)(=O)c3ccc(CC)cc3)cc12	none
Cc1ccc(-n2ncc3c(N(CC(C)C)CC(C)C)ncnc32)c(C)c1	HTT prom inh inconclusive
CC(=O)O[C@@H]1C(O)C[C@@]2(C)C(CC[C@@H](C)C23Cc2c(O)cc4c(c2O3)CNC4=O)C1(C)C (stereo not given in full)	none (no result: HTT prom inh, DRV1 agonist, HTT-AS act, GALC G270D act)
O=C(NCCc1ccc(Cl)cc1)c1ccc(CS(=O)(=O)Cc2ccccc2F)o1	DRV1 agonist 111
CCOC(=O)c1cnn(-c2ccccc2)c1NC(=O)c1cc2nc(-c3ccco3)cc(C(F)(F)Cl)n2n1	none (no result: HTT prom inh, DRV1 agonist, HTT-AS act, GALC G270D act)
COc1ccc(-c2noc(CSc3nc(N)cc(=O)[nH]3)n2)cc1	HTT prom inh 22µM, DRV1 agonist 98
Oc1ccc(-c2nc3ccccn3c2Nc2ccc3c(c2)OCCO3)cc1	FH mod inconclusive, NTMT1 inhibitor inconclusive
CCc1ccc(S(=O)(=O)N(C(=O)c2ccncc2)c2ccc3oc(C)c(C(=O)OC)c3c2)cc1	HTT prom inh 13µM
COc1cc(C(=O)NS(=O)(=O)c2ccccc2C)ccc1Cc1cn(C)c2ccc(NC(=O)OC3CCCC3)cc12	HTT prom inh inconclusive, NTMT1 inhibitor 71µM
Cc1ccc2[nH]c(CSc3nnc(NC(=O)COc4ccccc4)s3)cc(=O)c2c1	DRV1 agonist 76
COc1ccc(S(=O)(=O)N(C(=O)c2ccncc2)c2ccc3oc(C)c(C(C)=O)c3c2)cc1	HTT prom inh 14µM
CN1CCc2cc(NC(=O)Nc3cccnc3)ccc21	none (no result: HTT prom inh, NTMT1 inhibitor, HTT-AS act, GALC G270D act)
CCCCCCCC/C=C\CCCCCCCC(=O)NCCc1ccc(O)c(O)c1	FH mod inconclusive (no result: HTT prom inh, NTMT1 inhibitor, HTT-AS act, GALC G270D act)
Cc1cc(NC(=O)N(C)CCc2c(C)nn(C)c2C)ccc1Br	DRV1 agonist 65
COC(=O)CCCn1c(-c2ccc(C)cc2)c(C)n2c3c(=O)n(C)c(=O)n(C)c3nc12	none
COc1ccccc1NC(=O)CSc1nnc(-c2ccccc2C)o1	DRV1 agonist inconclusive, HTT-AS act inconclusive
CCOc1ccc(NS(=O)(=O)c2ccc3[nH]c4c(c3c2)CCCC4)cc1	FH mod inconclusive, NTMT1 inhibitor inconclusive
Cc1cc(OI)c(C(C)C)cc1-c1cc(C(C)C)c(OI)cc1C	NTMT1 inhibitor 18µM
CCOC(=O)N1CCC(n2c(=O)[nH]c3cc(Cl)ccc32)CC1	HTT prom inh inconclusive, DRV1 agonist 72
COc1ccc(Cn2c(C(=O)O)c(CNCc3ccc(C)o3)c3ccc(OC)cc32)cc1	DRV1 agonist 75
CCc1c(C)sc2c1CCN(Cc1cccc(OC)c1)C2c1ccccc1 (stereo not given)	HTT prom inh inconclusive, DRV1 agonist 61
COC(=O)C1=C(C)NC(COC(N)=O)=C(C(=O)OC(C)C)C1c1cccc(Cl)c1Cl (stereo not given)	DRV1 agonist 86, FH mod inconclusive, NTMT1 inhibitor inconclusive
CCC(=O)Nc1ccc2nc(SCCOc3ccc(C)cc3OC)sc2c1	DRV1 agonist 93, NTMT1 inhibitor inconclusive
Cc1cccc(-c2[nH]ncc2-c2ccnc3ccccc23)n1	none (no result: HTT prom inh, DRV1 agonist, HTT-AS act, GALC G270D act)
O=C(O)C[C@H](O)C[C@H](O)/C=C/c1c(C2CC2)nc2ccccc2c1-c1ccc(F)cc1	NTMT1 inhibitor 40µM! (no result: HTT prom inh, DRV1 agonist, HTT-AS act, GALC G270D act)
C=C1[C@H](OC(C)=O)[C@H]2[C@@H](OC(C)=O)[C@](C)(OC(C)=O)C[C@]2(OC(C)=O)C(=O)[C@H](C)/C=C/C(C)(C)C(=O)[C@H](OC(=O)C(C)CC)[C@H]1OC(C)=O (stereo not given in full)	none (no result: HTT prom inh, DRV1 agonist, HTT-AS act, GALC G270D act)
CC(=O)N[C@H]1[C@H](O[C@H]2CC[C@@]3(C)C(CC[C@]4(C)C3CC=C3C5CC(C)(C)CC[C@]5(C(=O)O)[C@H](O[C@@H]5O[C@H](CO)[C@@H](O)[C@H](O)[C@H]5O)C[C@]34C)C2(C)C)O[C@H](CO[C@@H]2OC[C@H](O)[C@H](O)[C@H]2O[C@@H]2OC[C@@H](O)[C@H](O)[C@H]2O)[C@@H](O)[C@@H]1O (stereo not given in full)	none (no result: HTT prom inh, DRV1 agonist, HTT-AS act, GALC G270D act)
CNCCC(Oc1ccc(C(F)(F)F)cc1)c1ccccc1 (stereo not given)	DRV1 agonist 104!
Cc1ccc(NS(=O)(=O)c2ccccc2C(=O)Nc2nc(-c3ccccc3)cs2)cc1	none (no result: HTT prom inh, DRV1 agonist, FH mod, HTT-AS act, GALC G270D act)
CC(C)n1cc(-c2ccc3c(c2)N(C)CC3)c2c(NS(=O)(=O)c3ccn(C)n3)ccnc21	none (no result: HTT prom inh, DRV1 agonist, FH mod, HTT-AS act, GALC G270D act)
CCCCn1c(NCc2cc(Br)ccc2O)nc2ccccc21	HTT prom inh inconclusive, DRV1 agonist inconclusive
C=C1CCC2C(C)(C)C(O)CCC2(C)C1CCC(C)CCO (stereo not given)	none (no result: HTT prom inh, DRV1 agonist, HTT-AS act, GALC G270D act)
C[C@@]1(C(=O)O)CCC[C@@]2(C)C3=CC[C@H]4C[C@@]3(CC[C@H]12)CC4(O)CO (stereo not given in full)	none (no result: HTT prom inh, DRV1 agonist, HTT-AS act, GALC G270D act)
N=c1ccn2c(n1)O[C@H]1C(O)[C@@H](CO)O[C@H]12 (stereo not given in full)	none (no result: HTT prom inh, DRV1 agonist, NTMT1 inhibitor, HTT-AS act, GALC G270D act)
CCOC(=O)c1c(C)oc2ccc(N(C(=O)c3ccncc3)S(=O)(=O)c3ccc(F)cc3)cc12	HTT prom inh inconclusive
